Sampled rows, rich in hits. Any-hit rate of the full collection: about 2.3%.
GLD-1 TGE inh – GLD-1-TGE RNA interaction inhibition (C. elegans); purified GLD-1 + fluorescein TGE RNA, fluorescence polarization; inhibition, % at 5.96 µM; hit rate 0.44% among 320,000; AID 2280;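 active means percent inhibition above a per-plate cutoff, the plate mean of test compounds plus 3 SD, cut at about 30% in these data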
MCL1 BIM primary – MCL1-BIM-BH3 interaction inhibition (human). GST-MCL1 / FITC-Bim-BH3 fluorescence polarization. inhibition, % at 10.9 µM. hit rate 0.68% among 320,000;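 active means inhibition above the mean inhibition of all tested compounds plus 3 SD, set per campaign, cut at about 40% in these data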;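 further: higher means more loss of mP so more displacement of Bim peptide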
Target sequence (Q07820 whole entry, looked up): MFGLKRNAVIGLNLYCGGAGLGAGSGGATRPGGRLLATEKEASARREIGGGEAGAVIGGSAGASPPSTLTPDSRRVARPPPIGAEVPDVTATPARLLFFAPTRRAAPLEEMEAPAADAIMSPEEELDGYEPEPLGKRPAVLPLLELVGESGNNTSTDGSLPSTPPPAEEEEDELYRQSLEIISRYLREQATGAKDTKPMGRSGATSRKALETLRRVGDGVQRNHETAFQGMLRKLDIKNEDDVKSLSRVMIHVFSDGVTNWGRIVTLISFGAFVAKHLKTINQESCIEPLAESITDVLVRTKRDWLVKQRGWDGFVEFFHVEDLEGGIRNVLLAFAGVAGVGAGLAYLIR
BCLXL inh – inhibitors of human Bcl-xL; Q07817; GST-Bcl-xL / FITC-Bim BH3 peptide fluorescence polarization; inhibition, % at 10.9 µM; hit rate 0.7% among 320,000;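 active means inhibition above the mean of all tested compounds plus 3 SD, cutoff set per campaign, cut at about 30% in these data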;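 further: inhibitors lower millipolarization by displacing the labeled peptide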
Target sequence (Q07817 whole entry, looked up): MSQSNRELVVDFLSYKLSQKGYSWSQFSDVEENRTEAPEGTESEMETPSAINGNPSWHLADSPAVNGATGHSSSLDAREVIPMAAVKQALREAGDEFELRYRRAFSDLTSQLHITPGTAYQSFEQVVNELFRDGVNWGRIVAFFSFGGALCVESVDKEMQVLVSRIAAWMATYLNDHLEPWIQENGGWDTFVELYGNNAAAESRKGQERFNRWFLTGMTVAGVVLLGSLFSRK
Mcl1-Bid inh – Mcl-1/Bid interaction inhibition. Q07820. TR-FRET Mcl-1/Bid-Dy647 peptide binding, 1536-well. inhibition, % at 21.7 µM. hit rate 0.97% among 220,000. AID 1021;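 active means compounds that cut the binding signal by more than half at the single screening dose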;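 further: His-tagged Mcl-1 with europium anti-His antibody binding Bid BH3 peptide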
Bim-Mcl-1 – disrupts Bim peptide binding to human Mcl-1 | Q07820 | Bead-based flow cytometry, Bim peptide-Mcl-1 binding | inhibition, % at 10 µM | hit rate 0.1% among 190,000; in the data active means inhibition above about 40%
Mcl1-Noxa inh – Mcl-1/Noxa interaction inhibition; TR-FRET Mcl-1/Noxa peptide binding, 2 h; AID 1022; inhibition, % at 21.7 µM; hit rate 1.5% among 220,000; Q07820;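 active means compounds that cut the protein-peptide binding signal by more than 50% relative to plate controls in a single-dose test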;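 further: His-tagged Mcl-1 with rhodamine Noxa BH3 peptide and terbium anti-His antibody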
Numbers stand for hits; . = inactive; / = no result shown.

SMILES | GLD-1 TGE inh | MCL1 BIM primary | BCLXL inh | Mcl1-Bid inh | Bim-Mcl-1 | Mcl1-Noxa inh
O=[N+]([O-])c1cc([N+](=O)[O-])c2cc(-c3cccnc3)[nH]c2c1 | . | . | 35.6 | / | / | /
O=C(O)c1ccc(/C=N/NC(=O)c2ccc(CN3c4cccc5cccc(c45)S3(=O)=O)cc2)cc1 | . | . | . | . | / | .
Cc1cc(C)c2c(c1)[C@@H]1C=CC[C@@H]1[C@H](c1ccc(S(=O)(=O)N3CCOCC3)cc1)N2 | . | . | . | . | . | 67
CC1N(C)c2cc(NC(=O)c3ccco3)ccc2C1(C)C (centres undefined) | 36 | . | . | . | . | .
O=C1NCCCCC1NS(=O)(=O)c1ccc(Cl)cc1 (centres undefined) | . | . | . | / | / | /
CC1(C)Cc2c(c(-c3ccco3)nc3sc4c(NCCCO)ncnc4c23)CO1 | . | . | . | . | / | .
CSc1ccc(CN2CCCN(C)CC2)cc1 | . | . | . | / | / | /
CCN1CCN(c2nc(-c3cccnc3)nc3ccccc23)CC1 | . | . | . | . | . | 66
CCOC(=O)N1CCN(c2cc(NCCC(=O)O)c3c4c(onc24)-c2ccccc2C3=O)CC1 | . | . | 43 | . | . | 73
O=C(Cn1ccc2cc(S(=O)(=O)N3CCCCC3)ccc21)NCc1ccccc1F | . | . | . | / | / | /
Cc1cc(NC(=O)CSc2nnc(NC(=O)C3CC(=O)N(c4ccccc4)C3)s2)no1 (centres undefined) | . | . | . | 51 | . | .
O=C(Cn1c(C(F)(F)F)nc2ccccc21)c1ccc(F)cc1 | . | . | . | 101 | . | .
COC(=O)c1ccc(NC(=O)CN2CCN(CCO)CC2)cc1 | . | . | . | / | / | /
CC(=O)c1sc(NC(=O)COc2ccccc2)nc1C | . | . | . | . | . | .
C/C(=N\NC(=O)c1cccc(O)c1)c1cccc(NC(=O)c2ccc(F)cc2)c1 | . | . | . | / | / | /
O=C(CSc1nnc(-c2ccc(F)cc2)o1)N1CCCC1 | . | . | . | / | / | /
COC(=O)/C(=N/Nc1ccc(C)cc1)N1CCCc2ccccc21 | . | . | . | . | . | .
C[C@@]12C(=O)N(Cc3ccc(Cl)cc3)CC(=O)N1[C@H]1c3ccccc3OC[C@@H]1[C@@H]2c1ccccc1 | . | . | . | / | / | /
CC(C)(C)NC(=O)c1sccc1C(=O)O | . | . | . | 90 | . | 54
Cc1cccc(OCCCC(=O)Nc2ccc(N(C)C)cc2)c1 | . | . | . | . | . | 77
Clc1cccc(CON/C=N/c2ncnc3sccc23)c1 | . | . | . | . | . | .
CCN1CCN(c2nc(-c3ccncc3)nc3ccccc23)CC1 | . | . | . | . | . | 51
CCCCN(C(=O)CSc1nnc(-c2ccc(OC)cc2)n1CC)c1c(N)n(Cc2ccccc2)c(=O)[nH]c1=O | . | . | . | . | . | 60
CN1CCN(c2cc(N3CCN(C(=O)c4ccco4)CC3)c3c4c(onc24)-c2ccccc2C3=O)CC1 | . | 43 | 37 | / | / | /
COc1ccc(-c2nc3ccccc3nc2-c2ccccc2)cc1 | . | . | . | . | . | .
SMILES | GLD-1 TGE inh | MCL1 BIM primary | BCLXL inh | Mcl1-Bid inh | Bim-Mcl-1 | Mcl1-Noxa inh
CN=C(c1ccc(C)cc1)n1c(=S)nc(-c2ccc(C)cc2)n(C)c1=S | . | . | . | . | . | .
O=C1NC(=S)S/C1=C/c1ccc(OC(=O)c2ccco2)cc1 | . | . | . | / | / | /
CCN(c1ccccc1)S(=O)(=O)c1ccc(Cl)c(NC(=O)COC(=O)c2cc(O)c3ccccc3c2O)c1 | . | . | . | . | / | 55
O=C(CN1C(=O)CCSc2ccc(S(=O)(=O)N3CCCC3)cc21)NCc1ccccc1Cl | . | . | . | / | / | /
Cc1cc(-c2csc(N)n2)c(C)n1C | . | 42 | 41 | . | . | .
COC(=O)c1ccccc1NC(=O)c1ccc(COc2ccc3c(c2)CCC3)cc1 | . | . | . | 58 | . | .
Cn1c(N)c(C(=O)COC(=O)c2cc(-c3ccccc3)nc3ccccc23)c(=O)n(Cc2ccccc2)c1=O | . | . | . | . | . | .
O=[N+]([O-])c1c(NCCO)cc(N2CCC3(CC2)OCCO3)c2nonc12 | . | . | . | . | . | .
Cc1ccc(S(=O)(=O)N2CCCCC2)cc1NC(=O)CSc1ncccn1 | . | . | . | / | / | /
CCOC(=O)COc1ccc(/C=C2/C(=O)NN(c3ccc(F)cc3)C2=O)cc1OC | . | . | . | / | / | /
CC(=O)c1ccc(S(=O)(=O)N2CCn3cccc3C2C)cc1 (centres undefined) | . | 42 | 43 | / | / | /
CCCCN1CC(O)=C(c2nc(-c3ccc(Cl)cc3)cs2)C1=N | . | . | . | . | . | 64
COCCOC(=O)c1[nH]c2c(c1C)C(=O)CC(c1ccccc1)C2 (centres undefined) | . | . | . | . | . | .
O=C(c1cccc(Cl)c1)N1CCN(Cc2ccccc2F)CC1 | . | . | . | 69 | . | .
COc1cccc(NC(=O)COC(=O)c2ccccc2C(=O)N2CCN(c3ccccc3)CC2)c1 | 43.5 | 49.7 | 48.5 | . | . | .
CN1/C(=C/C2CC(=O)N(c3cccc4ccccc34)C2=O)C(C)(C)c2ccccc21 (centres undefined) | . | . | . | . | . | 53.9
O=C(CN1CCN(CCN2C(=O)c3cccc4cccc(c34)C2=O)CC1)c1ccc(Cl)cc1 | / | / | / | . | . | .
CCOC(=O)c1[nH]c2c(c1C)C(=O)CC(c1ccco1)C2 (centres undefined) | . | . | . | . | . | 79
COc1ccc(NC(C)=O)cc1S(=O)(=O)N1CCn2cccc2C1C (centres undefined) | . | . | . | / | / | /
CCN(CC)S(=O)(=O)c1cc(NC(=O)CN2CCN(c3ccccn3)CC2)ccc1C | . | . | . | . | . | .
COc1ccc(-c2cc(C(F)(F)F)nc(N3CCOCC3)n2)cc1OC | . | . | . | 91 | . | .
COc1ccc(NC(=O)C(=O)NCCN2CCN(C(=O)c3cccs3)CC2)cc1 | . | . | . | . | . | 62
COc1ccc(NC(=O)Cc2ccccc2F)cc1S(=O)(=O)N1CCCCC1 | . | . | . | / | / | /
CC(=O)C1=C(C)OC(N)=C(C#N)C1c1ccncc1 (centres undefined) | . | 42 | 30 | . | . | .
Clc1ccc(-n2nnnc2-c2cnc(-c3ccncc3)nc2-c2cccs2)cc1 | . | . | . | . | . | .
SMILES | GLD-1 TGE inh | MCL1 BIM primary | BCLXL inh | Mcl1-Bid inh | Bim-Mcl-1 | Mcl1-Noxa inh
COc1ccc2c(=O)c3c(=O)n(-c4ccccc4)c(-c4ccco4)nc3oc2c1 | . | . | . | . | . | .
CS(=O)(=O)Nc1ccc(C(=O)NCCSCc2ccccc2)cc1 | . | . | . | . | . | .
O=c1c2ccccc2c(C=Nc2cccc(O)c2)c(O)n1-c1ccc2c(c1)OCO2 | . | . | . | 60.2 | . | .
COc1cccc(/C=N/n2c(SC)nnc2-c2ccccc2)c1OC | . | . | . | . | . | .
CN(c1ccc(OCC(=O)OCC(=O)Nc2ccccc2)cc1)S(=O)(=O)c1cccs1 | . | . | . | . | . | .
CC(C)N(C(=O)CSc1nnnn1-c1ccc2c(c1)OCO2)C(C)C | . | . | . | 65 | . | .
N#C/C(=C(/O)CN1CCN(c2ccccc2F)CC1)c1nc(-c2ccccc2)cs1 | . | . | . | . | 46 | .

Compound activity as filed in PubChem BioAssay.
